For orientation: inhibition means the change of the read-out against control, counted positive when it falls.

In test [1] the target is T1, Ephrin type-B receptor 2 (Homo sapiens) (UniProt P29323).
T1 sequence (whole entry): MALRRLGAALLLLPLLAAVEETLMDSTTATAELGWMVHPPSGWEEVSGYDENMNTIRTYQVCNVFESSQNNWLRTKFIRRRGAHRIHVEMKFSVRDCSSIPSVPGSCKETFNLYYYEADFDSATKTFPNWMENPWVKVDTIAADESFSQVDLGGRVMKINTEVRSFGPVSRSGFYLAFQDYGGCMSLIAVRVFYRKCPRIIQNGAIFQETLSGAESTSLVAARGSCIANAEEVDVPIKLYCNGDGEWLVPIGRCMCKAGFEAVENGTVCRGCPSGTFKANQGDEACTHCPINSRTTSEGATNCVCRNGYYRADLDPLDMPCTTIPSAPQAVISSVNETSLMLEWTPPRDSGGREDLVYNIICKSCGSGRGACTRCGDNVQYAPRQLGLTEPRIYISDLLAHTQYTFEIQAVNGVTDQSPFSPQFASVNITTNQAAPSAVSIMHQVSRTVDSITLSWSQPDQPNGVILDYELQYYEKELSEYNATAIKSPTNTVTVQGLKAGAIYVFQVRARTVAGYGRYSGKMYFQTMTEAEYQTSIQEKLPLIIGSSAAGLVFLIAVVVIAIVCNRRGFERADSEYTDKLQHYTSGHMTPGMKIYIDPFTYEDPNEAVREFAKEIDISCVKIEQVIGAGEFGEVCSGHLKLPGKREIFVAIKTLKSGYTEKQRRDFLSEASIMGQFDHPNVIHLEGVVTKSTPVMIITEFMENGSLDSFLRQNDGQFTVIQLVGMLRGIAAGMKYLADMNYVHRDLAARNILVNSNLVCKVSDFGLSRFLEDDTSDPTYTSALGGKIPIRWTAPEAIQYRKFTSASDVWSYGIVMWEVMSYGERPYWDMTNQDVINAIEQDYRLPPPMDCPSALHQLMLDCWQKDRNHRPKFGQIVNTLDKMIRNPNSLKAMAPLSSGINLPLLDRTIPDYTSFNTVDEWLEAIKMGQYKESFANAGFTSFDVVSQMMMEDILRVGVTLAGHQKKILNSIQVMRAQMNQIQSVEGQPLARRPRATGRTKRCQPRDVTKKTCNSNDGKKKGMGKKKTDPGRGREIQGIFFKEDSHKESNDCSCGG
The settings on record: at 1 µM.

In test [2] the target is T2, Ephrin type-B receptor 3 (Homo sapiens) (UniProt P54753).
T2 sequence (whole entry): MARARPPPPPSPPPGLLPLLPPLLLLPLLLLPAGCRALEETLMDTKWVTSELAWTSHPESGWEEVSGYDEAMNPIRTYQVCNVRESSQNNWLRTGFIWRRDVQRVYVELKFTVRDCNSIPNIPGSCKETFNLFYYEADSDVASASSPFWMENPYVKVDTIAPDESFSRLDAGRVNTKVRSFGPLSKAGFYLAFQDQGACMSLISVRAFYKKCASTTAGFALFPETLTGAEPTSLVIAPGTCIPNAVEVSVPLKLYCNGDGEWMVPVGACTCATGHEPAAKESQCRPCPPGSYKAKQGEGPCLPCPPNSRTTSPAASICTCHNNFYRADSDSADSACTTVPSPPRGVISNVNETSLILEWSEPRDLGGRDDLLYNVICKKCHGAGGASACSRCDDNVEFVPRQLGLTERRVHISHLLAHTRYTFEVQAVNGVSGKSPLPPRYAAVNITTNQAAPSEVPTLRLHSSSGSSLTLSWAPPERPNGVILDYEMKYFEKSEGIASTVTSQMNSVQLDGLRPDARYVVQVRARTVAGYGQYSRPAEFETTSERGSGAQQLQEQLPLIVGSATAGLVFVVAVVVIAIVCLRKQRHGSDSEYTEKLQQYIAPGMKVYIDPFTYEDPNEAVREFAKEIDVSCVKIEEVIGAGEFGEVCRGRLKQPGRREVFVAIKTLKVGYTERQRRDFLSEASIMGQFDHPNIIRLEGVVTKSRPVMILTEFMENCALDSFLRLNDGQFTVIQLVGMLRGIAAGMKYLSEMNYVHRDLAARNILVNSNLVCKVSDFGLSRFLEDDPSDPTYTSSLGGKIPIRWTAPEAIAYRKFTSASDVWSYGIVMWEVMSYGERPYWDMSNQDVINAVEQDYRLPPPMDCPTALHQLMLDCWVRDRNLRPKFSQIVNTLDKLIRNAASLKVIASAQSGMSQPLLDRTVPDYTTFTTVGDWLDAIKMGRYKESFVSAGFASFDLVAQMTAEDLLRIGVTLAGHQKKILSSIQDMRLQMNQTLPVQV
The note with it: at 0.1 µM.

Test [3] concerns the target T2, Ephrin type-B receptor 3 (Homo sapiens). The settings on record: at 1 µM.
For test [4], the target named is T3, Ephrin type-B receptor 4 (Homo sapiens) (UniProt P54760).
T3 sequence (whole entry): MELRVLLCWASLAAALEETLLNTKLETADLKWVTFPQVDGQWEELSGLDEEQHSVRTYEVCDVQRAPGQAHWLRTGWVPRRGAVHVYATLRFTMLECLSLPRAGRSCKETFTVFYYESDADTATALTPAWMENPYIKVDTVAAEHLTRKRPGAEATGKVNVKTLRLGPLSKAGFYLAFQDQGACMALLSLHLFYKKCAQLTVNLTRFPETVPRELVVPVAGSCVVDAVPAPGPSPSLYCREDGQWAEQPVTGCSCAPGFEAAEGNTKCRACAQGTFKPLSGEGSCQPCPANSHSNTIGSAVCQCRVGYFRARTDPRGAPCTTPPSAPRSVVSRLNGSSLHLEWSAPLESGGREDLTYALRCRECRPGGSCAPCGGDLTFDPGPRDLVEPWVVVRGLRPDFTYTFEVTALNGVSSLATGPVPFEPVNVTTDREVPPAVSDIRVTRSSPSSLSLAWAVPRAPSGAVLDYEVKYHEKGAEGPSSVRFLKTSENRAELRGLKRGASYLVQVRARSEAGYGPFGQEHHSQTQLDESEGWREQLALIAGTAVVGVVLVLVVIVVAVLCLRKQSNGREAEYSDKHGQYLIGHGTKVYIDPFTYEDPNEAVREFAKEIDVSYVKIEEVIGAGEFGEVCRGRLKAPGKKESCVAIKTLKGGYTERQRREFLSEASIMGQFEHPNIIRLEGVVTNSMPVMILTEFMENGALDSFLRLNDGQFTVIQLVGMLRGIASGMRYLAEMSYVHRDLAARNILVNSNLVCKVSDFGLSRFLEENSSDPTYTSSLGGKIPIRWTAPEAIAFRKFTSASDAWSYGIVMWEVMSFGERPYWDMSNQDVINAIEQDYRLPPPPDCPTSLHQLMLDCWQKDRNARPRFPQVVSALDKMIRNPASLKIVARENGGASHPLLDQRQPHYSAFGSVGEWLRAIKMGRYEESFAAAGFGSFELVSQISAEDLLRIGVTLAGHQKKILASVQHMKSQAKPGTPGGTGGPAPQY
The settings on record: at 0.1 µM.

Test [5] concerns the target T3, Ephrin type-B receptor 4 (Homo sapiens). The settings on record: at 1 µM.
For test [6], the target named is Receptor tyrosine-protein kinase erbB-2 (Homo sapiens) (UniProt P04626). The note with it: at 0.1 µM.
Test [7] shares this target. The note with it: at 1 µM.
For test [8], the target named is Receptor tyrosine-protein kinase erbB-4 (Homo sapiens) (UniProt Q15303). The settings on record: at 0.1 µM.
For test [9] the target is unchanged. The settings on record: at 1 µM.
Test [10] concerns the target Tyrosine-protein kinase Fer (Homo sapiens) (UniProt P16591). The settings on record: at 0.1 µM.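 Note: reported figures are averaged percent inhibition of FER.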

Molecules are shown by their SMILES. Where “and” joins values, the source holds several entries; their conditions need not be identical. Identical values can stand only once.

Chain of Tyrosine-protein kinase Fer (Homo sapiens) (P16591 whole entry, looked up): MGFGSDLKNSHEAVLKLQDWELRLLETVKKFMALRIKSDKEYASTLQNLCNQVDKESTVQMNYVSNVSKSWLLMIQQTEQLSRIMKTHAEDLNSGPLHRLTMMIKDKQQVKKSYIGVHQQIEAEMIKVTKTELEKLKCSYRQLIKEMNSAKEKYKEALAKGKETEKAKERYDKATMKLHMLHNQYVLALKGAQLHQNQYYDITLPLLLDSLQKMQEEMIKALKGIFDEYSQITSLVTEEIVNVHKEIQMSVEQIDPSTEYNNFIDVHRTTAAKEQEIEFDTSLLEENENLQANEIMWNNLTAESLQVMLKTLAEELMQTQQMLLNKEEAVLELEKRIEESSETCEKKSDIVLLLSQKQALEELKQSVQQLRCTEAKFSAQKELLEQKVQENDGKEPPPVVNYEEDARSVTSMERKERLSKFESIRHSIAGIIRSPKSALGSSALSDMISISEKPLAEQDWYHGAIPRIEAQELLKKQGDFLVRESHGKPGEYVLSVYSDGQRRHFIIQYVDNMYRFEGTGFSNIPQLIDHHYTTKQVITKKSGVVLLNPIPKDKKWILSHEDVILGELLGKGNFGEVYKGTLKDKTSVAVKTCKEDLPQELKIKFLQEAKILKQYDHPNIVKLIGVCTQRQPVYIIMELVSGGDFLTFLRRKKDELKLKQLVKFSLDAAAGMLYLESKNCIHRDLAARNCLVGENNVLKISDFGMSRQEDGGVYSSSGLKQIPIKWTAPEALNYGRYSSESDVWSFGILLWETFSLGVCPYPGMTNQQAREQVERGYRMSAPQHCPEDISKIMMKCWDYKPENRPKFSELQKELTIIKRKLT
Chain of Receptor tyrosine-protein kinase erbB-4 (Homo sapiens) (Q15303 whole entry): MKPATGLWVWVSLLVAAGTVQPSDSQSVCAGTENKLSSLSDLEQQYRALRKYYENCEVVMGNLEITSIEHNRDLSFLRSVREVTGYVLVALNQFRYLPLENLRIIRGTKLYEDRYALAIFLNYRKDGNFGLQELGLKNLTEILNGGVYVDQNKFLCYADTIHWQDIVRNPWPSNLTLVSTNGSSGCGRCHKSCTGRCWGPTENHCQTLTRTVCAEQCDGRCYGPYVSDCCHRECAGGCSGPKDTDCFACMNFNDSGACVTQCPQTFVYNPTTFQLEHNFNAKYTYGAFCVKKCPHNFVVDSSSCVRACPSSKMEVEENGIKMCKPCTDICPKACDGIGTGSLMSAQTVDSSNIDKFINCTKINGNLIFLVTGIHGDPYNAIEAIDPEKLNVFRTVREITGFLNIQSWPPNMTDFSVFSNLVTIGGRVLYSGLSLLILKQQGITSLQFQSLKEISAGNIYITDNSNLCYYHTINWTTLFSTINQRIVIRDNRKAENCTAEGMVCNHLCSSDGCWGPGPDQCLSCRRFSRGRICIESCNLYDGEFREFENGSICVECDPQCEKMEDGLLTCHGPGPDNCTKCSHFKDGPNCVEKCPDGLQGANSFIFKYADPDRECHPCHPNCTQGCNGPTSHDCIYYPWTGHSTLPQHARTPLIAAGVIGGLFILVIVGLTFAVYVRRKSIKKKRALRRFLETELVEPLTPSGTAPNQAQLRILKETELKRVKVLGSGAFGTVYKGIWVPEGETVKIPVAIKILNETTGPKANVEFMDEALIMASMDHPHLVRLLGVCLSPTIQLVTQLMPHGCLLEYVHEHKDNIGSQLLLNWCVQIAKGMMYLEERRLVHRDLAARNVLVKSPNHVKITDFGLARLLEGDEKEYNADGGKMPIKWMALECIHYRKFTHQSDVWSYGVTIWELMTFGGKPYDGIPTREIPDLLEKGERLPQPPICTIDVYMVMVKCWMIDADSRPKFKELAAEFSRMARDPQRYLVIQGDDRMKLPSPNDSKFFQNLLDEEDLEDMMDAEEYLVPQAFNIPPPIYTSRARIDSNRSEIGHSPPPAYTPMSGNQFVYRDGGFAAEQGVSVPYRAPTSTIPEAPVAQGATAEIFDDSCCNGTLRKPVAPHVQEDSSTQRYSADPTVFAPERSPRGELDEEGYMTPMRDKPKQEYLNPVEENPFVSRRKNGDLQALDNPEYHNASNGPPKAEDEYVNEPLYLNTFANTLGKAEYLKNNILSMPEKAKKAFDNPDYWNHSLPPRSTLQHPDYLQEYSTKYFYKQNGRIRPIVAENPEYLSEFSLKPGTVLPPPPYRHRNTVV
Chain of Receptor tyrosine-protein kinase erbB-2 (Homo sapiens) (P04626 whole entry): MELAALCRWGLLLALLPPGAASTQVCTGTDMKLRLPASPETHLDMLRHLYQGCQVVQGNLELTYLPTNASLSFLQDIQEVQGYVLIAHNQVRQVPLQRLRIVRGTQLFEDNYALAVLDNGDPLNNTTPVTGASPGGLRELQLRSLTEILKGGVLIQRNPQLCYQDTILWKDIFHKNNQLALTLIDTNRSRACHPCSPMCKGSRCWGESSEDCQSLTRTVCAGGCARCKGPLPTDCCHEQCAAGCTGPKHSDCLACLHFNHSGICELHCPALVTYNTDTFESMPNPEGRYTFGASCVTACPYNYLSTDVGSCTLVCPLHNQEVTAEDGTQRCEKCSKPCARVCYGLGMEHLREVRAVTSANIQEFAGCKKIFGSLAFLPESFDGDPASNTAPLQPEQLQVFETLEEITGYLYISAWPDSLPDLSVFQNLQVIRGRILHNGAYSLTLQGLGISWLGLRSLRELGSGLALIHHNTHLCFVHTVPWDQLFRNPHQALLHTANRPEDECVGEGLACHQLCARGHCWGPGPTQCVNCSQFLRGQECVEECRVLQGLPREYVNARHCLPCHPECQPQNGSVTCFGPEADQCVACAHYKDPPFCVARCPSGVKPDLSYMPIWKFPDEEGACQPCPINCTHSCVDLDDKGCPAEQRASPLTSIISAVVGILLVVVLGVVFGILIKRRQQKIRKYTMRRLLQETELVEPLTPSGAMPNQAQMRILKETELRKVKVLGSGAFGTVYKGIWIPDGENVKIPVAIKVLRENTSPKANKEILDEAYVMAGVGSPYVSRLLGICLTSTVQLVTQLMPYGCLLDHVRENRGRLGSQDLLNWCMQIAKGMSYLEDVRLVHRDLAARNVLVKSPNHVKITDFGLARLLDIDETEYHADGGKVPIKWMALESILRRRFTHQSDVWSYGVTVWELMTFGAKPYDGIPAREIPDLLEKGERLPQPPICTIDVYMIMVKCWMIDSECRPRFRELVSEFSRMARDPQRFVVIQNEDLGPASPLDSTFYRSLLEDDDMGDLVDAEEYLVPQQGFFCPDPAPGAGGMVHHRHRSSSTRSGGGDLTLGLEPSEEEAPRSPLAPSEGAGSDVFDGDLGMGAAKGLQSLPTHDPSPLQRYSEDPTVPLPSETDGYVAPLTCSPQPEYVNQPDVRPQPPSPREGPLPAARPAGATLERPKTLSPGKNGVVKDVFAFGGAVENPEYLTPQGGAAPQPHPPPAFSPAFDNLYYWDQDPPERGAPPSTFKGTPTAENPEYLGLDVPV

For the compound `Nc1nccc(-c2c(-c3ccc(F)cc3)ncn2C2CCNCC2)n1`, the inhibition in [1] was 3.74% and 17%; in [2], -8.29% and 1.29%; in test [3], -2.02% and 2.97%; in test [4], -1.79% and 2.99%; in [5] it was 1.69% and 3.45%; in test [6] it was -4.63% and -1.31%. Moreover, the inhibition in test [7] is -2.23% and 2.46%; in [8], 3.28%; in test [9], -6.69% and 9.1%; in test [10] it was -1.84% and 2.2%.
Turning to `CC1=C(C(=O)Nc2ccc3[nH]nc(C)c3c2)C(c2ccc(C(F)(F)F)cc2)CC(=O)N1` (stereo not given), the inhibition came to 3.69% in test [1]; 5.28% in test [2]; 2.84% in test [3]; 1.98% in test [4]; 4.06% in test [5]; 0.35% in test [6]. Further, the inhibition worked out at 0.13% in [7], 9.2% in [8], 16% in test [9] and 1.26% in test [10].
Regarding `COc1cc2c(cc1Nc1nc(Nc3cccc(F)c3C(N)=O)c3cc[nH]c3n1)N(C(=O)CN1CCN(C(C)C)CC1)CC2`, the inhibition came to 3.39% in test [1]; 1.98% in [2]; 0.18% in [3]; 1.3% in test [4]; 2.98% in test [5]; 2.36% in test [6]. For the same compound, the inhibition in test [7] came out at 3.48%; in [8], 16.9%; in test [9] it was 59.7%; in test [10], 8%.
On to `O=C(Nc1n[nH]c2nnc(-c3cccnc3)cc12)C1CC1`, for which the inhibition in test [1] is 3.72%; in [2] it was 0.63%; in test [3], 2.01%; in test [4] it was 2.37%; in [5], 0.6%; in test [6], -2.7%. In addition, the inhibition in [7] is -0.28%; in test [8], -0.62%; in test [9], 1.8%; in test [10], -1.4%.
Regarding `COc1cccc(-n2ncc3c(N/N=C/c4ccc(C(=O)NCCN(C)C)cc4)ncnc32)c1`, the inhibition in test [1] worked out at 46.4%; in test [2] it was 5.98%; in test [3], 7.32%; in [4], 6.37%; in [5] it was 30.5%; in [6], 0.77%. The inhibition worked out at 10.5% in [7], 23.2% in test [8], 49.9% in test [9] and 3.03% in test [10].
As to `COC(=O)Nc1nc2ccc(Oc3ccc(NC(=O)Nc4cc(C(F)(F)F)ccc4F)cc3)cc2s1`, the inhibition in test [1] was 83.7%; in test [2], 16.8%; in [3], 36.6%; in [4], 29.6%; in [5], 73%; in test [6], -0.44%. The inhibition in test [7] was -0.72%; in test [8], 3.56%; in test [9], 3.36%; in [10], 3.43%.
In the case of `Cc1cc(O)cc(C)c1/C=C/c1cncc(C(=O)OC(C)(C)C)c1`, the inhibition in test [1] worked out at 68%; in test [2], 17.4%; in test [3] it was 49.2%; in [4] it was 24.8%; in [5], 70.4%; in test [6] it was 1.78%. The inhibition in [7] was found to be 2.48%; in [8] it was 8.1%; in test [9], 16.1%; in test [10] it was 4.09%.
Turning to `O=C(O[C@H]1CN[C@H](C#Cc2cc3ncnc(Nc4ccc5c(cnn5Cc5ccccc5)c4)c3s2)C1)N1CCOCC1`, the inhibition is 1.97% in test [1]; -0.25% in test [2]; 2.72% in [3]; -1.51% in test [4]; 0.96% in [5]; 6.21% in test [6]. The inhibition in test [7] is 48.3%; in test [8], 107%; in test [9] it was 104%; in test [10] it was -0.71%.

For the origin of these results see ChEMBL document CHEMBL1961873, “Compounds: GSK PKIS; Assays: Nanosyn kinase panel” (2012).
